The nature of assay [1]: growth inhibition of DIPG glioma cells, dose response, cell-based, SU-DIPG-XIII, MIPE5.0, CellTiter-Glo, qHTS (AID 1347064; cut-off not given, nearly all actives have AC50 up to about 23 µM;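 for AC50: cells exposed to compound for 48 hours before the viability read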). The note with it: SU-DIPG-XIII viability, CellTiter-Glo ATP luminescence.
Assay [2] is described as follows: SU-DIPG-XXV glioma cell viability, MIPE5.0 library, qHTS (AID 1347068; cut-off not given, nearly all actives have IC50 up to about 30 µM;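 for IC50: cells exposed to compound for 48 hours before viability readout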).
Assay [3] can be described thus: growth inhibition of DIPG glioma cells, dose response, cell-based, SU-DIPG-XIII, MIPE4.0, CellTiter-Glo, qHTS (AID 1347061; cut-off not given, nearly all actives have AC50 up to about 37 µM;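 note: cells exposed to compound for 48 hours before readout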). The note with it: SU-DIPG-XIII viability, CellTiter-Glo ATP luminescence.
The nature of assay [4]: growth inhibition of DIPG glioma cells, dose response, cell-based, SU-DIPG-IV, MIPE4.0, CellTiter-Glo, qHTS (AID 1347063).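 Note: compound exposure lasted 48 hours before the viability readout.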 Conditions: SU-DIPG-IV viability, CellTiter-Glo ATP luminescence.
Assay [5] is described as follows: SU-DIPG-VI glioma cell viability, MIPE4.0 library, CellTiter-Glo luminescence, qHTS (AID 1347066).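 Note: cells exposed to compound for 48 hours before readout.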 Conditions: CellTiter-Glo ATP luminescence.
Assay [6] is described as follows: growth inhibition of DIPG glioma cells, dose response, cell-based, JHH-DIPG-1, MIPE4.0, CellTiter-Glo, qHTS (AID 1347062; cut-off not given, nearly all actives have AC50 up to about 27 µM). Conditions: JHH-DIPG-1 viability, CellTiter-Glo ATP luminescence.
A short description of assay [7]: circadian clock period modulators, cell-based, LOPAC library, luminescence reporter (AID 2774; call rule not given here;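 note: values are relative to mean of DMSO wells on each plate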). The note with it: circadian reporter cells, at 7 µM, actives lie on both sides.
Assay [8] is described as follows: LFS_MB_1R medulloblastoma cell growth inhibition, synergistic combos for chromothripsis tumors, cisplatin or BGB combos (AID 1671452; in the data active = inhibition above about 80%;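 note: cells exposed for 96 hours before readout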). Conditions: LFS_MB_1R medulloblastoma cells, stronger effect = higher value.
Assay [9] is described as follows: CRL2098 osteosarcoma cell growth inhibition, synergistic combos for chromothripsis tumors, BGB or cisplatin IC20 combos (AID 1671454; in the data active = inhibition above about 80%;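 note: cells exposed for 96 h before readout; 0% = vehicle DMSO and 100% = killing by high DMSO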). The note with it: CRL2098 osteosarcoma cells, drug combinations, stronger effect = higher value.
The nature of assay [10]: growth inhibition of BT084 medulloblastoma cells, cell-based, ICGC_MB145, cisplatin and BGB IC40 combos (AID 1671461; in the data active = inhibition above about 80%;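 note: cells exposed to drugs for 96 hours; 0% = vehicle DMSO and 100% = high DMSO full killing control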). Conditions: drug combinations, stronger effect = higher value.
Assay [11] in a line: growth inhibition of RCMB18 medulloblastoma cells, cell-based, cisplatin and BGB IC40 combos (AID 1671462; in the data active = inhibition above about 80%;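 note: cells exposed to compound for four days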). Conditions: stronger effect = higher value.
Assay [12] is described as follows: growth inhibition of CRL1545 osteosarcoma cells, cell-based, cisplatin and BGB IC20 combos (AID 1671464; in the data active = inhibition above about 80%;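 note: cells exposed to compound for 96 hours before readout; 0% = vehicle DMSO and 100% = high DMSO killing control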). Conditions: stronger effect = higher value.
Setting [13] is: measured here: combination with cisplatin, at 0.5 µM.

Records with an inconclusive call do not appear. Calls of active or inactive are those of the source. Unless noted, no cut-off is given here; in the data, nearly all actives have AC50 up to about 30 µM.

Consider `CC[C@]1(O)CC2CN(CCc3c([nH]c4ccccc34)[C@@](C(=O)OC)(c3cc4c(cc3OC)N(C)[C@H]3[C@@](O)(C(=O)OC)[C@H](OC(C)=O)[C@]5(CC)C=CCN6CC[C@]43[C@@H]65)C2)C1` (some centres undefined), for which the concentration at half-maximal activity (AC50) in [1] is 0.0833 µM (active). Further, in [2], the IC50 is 3.32 µM (active).
On to `COC1=C(OC)C(=O)C(C/C=C(\C)CC/C=C(\C)CC/C=C(\C)CC/C=C(/C)CC/C=C(\C)CC/C=C(\C)CC/C=C(\C)CC/C=C(\C)CC/C=C(\C)CCC=C(C)C)=C(C)C1=O`, for which the compound was classed as inactive in [1] and in assay [2].
As to `CN[C@@H]1[C@H](O[C@H]2[C@H](O[C@@H]3[C@@H](O)[C@H](O)[C@@H](N=C(N)N)[C@H](O)[C@H]3N=C(N)N)O[C@@H](C)[C@]2(O)C=O)O[C@@H](CO)[C@H](O)[C@H]1O`, the compound was called inactive in assay [1] and in assay [2].
Take `COC(=O)/C=C/C(=O)OC`: the figures for the AC50 in assay [3] and in [4] were 14.8 µM (active) and 0.935 µM (active), respectively. Further, the call in assay [1], in assay [5] and in assay [2] was inactive.
Take `Nc1nc(F)nc2c1ncn2[C@@H]1O[C@H](COP(=O)(O)O)[C@@H](O)[C@@H]1O`: the outcome in [6], in assay [5] and in [2] was inactive.
As for `CC(C)=CCC/C(C)=C/CC/C(C)=C/CC/C(C)=C/CC/C(C)=C/CC/C(C)=C/CC/C(C)=C/CC/C(C)=C/CC/C(C)=C/CO`, the result in assay [6], in assay [4] and in assay [5] was inactive.
On to `CC(C)(CO)[C@@H](O)C(=O)NCCC(=O)O`, for which the result in assay [3], in assay [6], in [4], in assay [1], in assay [5] and in assay [2] was inactive.
In the case of `CCCCS(=N)(=O)CCC(N)C(=O)O` (centres undefined), the period change in assay [7] is -0.105 h (inactive). Also, the call in [3], in [6], in [4], in [5] and in [2] was inactive.
On to `Cc1cc2nc3c(=O)[nH]c(=O)nc-3n(CC(O)C(O)C(O)CO)c2cc1C` (centres undefined), for which the result in [3], in assay [6], in assay [1] and in assay [5] was inactive.
In the case of `N#CC(c1ccc(Cl)cc1)c1c(Cl)cc(-n2ncc(=O)[nH]c2=O)cc1Cl` (centres undefined), the AC50 is 23.5 µM (active) in assay [3] and 13.2 µM (active) in assay [5]. Moreover, in assay [1], the compound was classed as inactive.
In the case of `Cc1c(-c2cnccn2)ssc1=S`, the AC50 in assay [1] was 10.5 µM (active). Further, the inhibition in [8] (at 0.5 µM) is -48.5% (inactive); in assay [8] (measured here: combination with BGB IC40, at 0.05 µM) it was 12.7%; in assay [8] (setting [13]), -42.8%; in assay [8] (measured here: combination with cisplatin, at 5 µM) it was -46.1%; in [9] (at 0.5 µM), -91.2% (inactive); in assay [9] (measured here: combination with BGB at IC20, at 0.5 µM) it was -80.8%. For the same compound, the inhibition is -109% in assay [9] (measured here: combination with cisplatin at IC20, at 0.5 µM); -10.9% (inactive) in [10] (at 0.5 µM); -13.8% in [10] (cisplatin combination, at 0.5 µM); -45.9% in assay [10] (cisplatin combination, at 5 µM); 2.43% in assay [10] (measured here: BGB IC40 combination 0.05 uM, at 0.05 µM); -13.6% in assay [10] (single agent, at 5 µM). The inhibition is -21% (inactive) in [11] (at 0.5 µM); -46.1% in [11] (cisplatin combo, at 5 µM); -10.6% in [11] (measured here: BGB IC40 combination, at 0.05 µM); -54.1% in [11] (setting [13]); -29.2% in assay [11] (single agent, at 5 µM); -60.7% (inactive) in [12] (at 0.5 µM). The inhibition in assay [12] (measured here: with BGB IC20 combination, at 0.5 µM) was -51%; in assay [12] (measured here: with cisplatin IC20 combination, at 0.5 µM), -65.5%; in [12] (single agent, at 0.05 µM), -3.94%; in [12] (single agent, at 5 µM) it was -64.9%.
In the case of `OC[C@@H](O)[C@@H](O)[C@H](O)[C@@H](O)CO`, the call in assay [3], in assay [6], in assay [1], in assay [5] and in [2] was inactive.

For the origin of these results see PubChem BioAssay.
